Source: PubChem BioAssay
Only some compounds are listed: those with a hit (about 2.4% of all), similar ones and a draw of the others.
ADAM10 inh: inhibitors of human ADAM10; recombinant ADAM10, EDANS/DABCYL FRET peptide cleavage, 3 h; inhibition, % at 7 µM; 370,000 tested, 0.62% active;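 active = inhibition above a per-campaign cutoff equal to the mean of compounds falling between control-based bounds plus 3 SD, cut at about 20% in these data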;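 note: 0% = DMSO wells while the 100% control is not disclosed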
ADAM17 inh: inhibitors of human ADAM17. P78536. recombinant ADAM17, EDANS/DABCYL FRET peptide cleavage. inhibition, % at 6.95 µM. 370,000 tested, 0.83% active. AID 720648;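 active = inhibition above the mean of compounds lying between control limits plus 3 SD, set per campaign, cut at about 8.5% in these data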;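 note: 0% = DMSO-only wells as the low control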
A3G deaminase: inhibitors of human APOBEC3G DNA deaminase; recombinant A3G, ssDNA deamination FAM/TAMRA fluorescence; inhibition, % at 20 µM; Q9HC16; 330,000 tested, 0.28% active; AID 493012;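 active = inhibition of at least 40% at 20 µM, with no more than 30% in the related APOBEC3A deaminase screen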;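 note: plate controls were DMSO wells with A3G for no effect and wells lacking A3G enzyme for full effect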
Target sequence (Q9HC16 whole entry, looked up): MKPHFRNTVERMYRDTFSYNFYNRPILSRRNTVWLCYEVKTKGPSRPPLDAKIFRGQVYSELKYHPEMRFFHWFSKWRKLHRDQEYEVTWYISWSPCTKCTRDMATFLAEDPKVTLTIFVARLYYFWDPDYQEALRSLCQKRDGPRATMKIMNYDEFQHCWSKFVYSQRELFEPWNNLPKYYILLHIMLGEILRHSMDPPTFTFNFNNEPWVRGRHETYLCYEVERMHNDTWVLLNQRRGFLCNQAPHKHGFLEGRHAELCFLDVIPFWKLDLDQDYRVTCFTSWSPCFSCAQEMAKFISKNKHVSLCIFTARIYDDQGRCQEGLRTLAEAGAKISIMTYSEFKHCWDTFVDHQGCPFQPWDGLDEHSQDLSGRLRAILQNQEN
CendR NRP1 mod: alters CendR peptide binding to human NRP-1 | O14786 | FAM-RPARPAR peptide binding to NRP-1, fluorescence polarization | inhibition, % at 25 µM | 360,000 tested, 0.85% active | AID 602438;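 active = inhibition or corrected inhibition above about 18%, plus a signal ratio from 0.5 to 1.5, limit read from the data, passing the limit was not always enough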
APOBEC3A inh: blocks human APOBEC3A ssDNA deamination | P31941 | recombinant A3A, FAM/TAMRA ssDNA deamination fluorescence | inhibition, % at 20 µM | 330,000 tested, 0.41% active;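 active = at least 40% inhibition at 20 µM here, with at most 30% in a related deaminase screen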;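 note: plate controls were A3A with DMSO for no effect and wells lacking A3A enzyme for full effect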
ADAM10 ctr: inhibits human ADAM10 in ADAM17 exosite counter-screen. shares compounds with ADAM17 inh. recombinant ADAM10, EDANS/DABCYL FRET peptide cleavage, 3 h. inhibition, % at 6.95 µM. 2,900 tested, 47% active. AID 743256;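 active = mean inhibition over the triplicate runs exceeds the activity threshold set in the earlier primary screen, cut at about 20% in these data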;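 note: 0% = DMSO wells and 100% = marimastat wells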
ADAM17 confirm: human ADAM17 inhibition, confirmation; shares compounds with ADAM17 inh; recombinant ADAM17, EDANS/DABCYL QFRET peptide cleavage; inhibition, % at 6.95 µM; 2,900 tested, 65% active; AID 743257;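 active = mean inhibition across replicates above the hit cutoff set in the primary screen, cut at about 8.5% in these data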;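 note: 0% = DMSO wells and 100% = marimastat wells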
Numbers without * were called inactive; x = no result shown.

SMILES | ADAM10 inh | ADAM17 inh | A3G deaminase | CendR NRP1 mod | APOBEC3A inh | ADAM10 ctr | ADAM17 confirm
Cc1c(C(C)(C)O)[nH]c2cc(C(F)(F)F)ccc12 | 5 | -3 | -2 | 2 | 0 | x | x
COCCOc1ccc(C(F)(F)F)cc1NC(=O)CN1C(=O)NC2(CCCc3ccccc32)C1=O (centres undefined) | 17 | 9.7* | 4 | -20 | 5 | 16 | 10*
CCOC(=O)c1c(C)[nH]c(C)c1C(=O)CSc1nc2ccccc2c(=O)n1-c1ccc(Cl)cc1 | 15 | 11* | 6 | 6 | 3 | 28* | 19*
Cc1csc(NC(=O)CSc2ccc([N+](=O)[O-])cn2)n1 | 11 | 8.7* | 13 | 11 | 3 | 0 | 1
O=C1OC(c2ccccc2)(c2ccc3cc(O)ccc3c2)c2ccccc21 (centres undefined) | 19 | 10* | x | 8 | x | 25* | 13*
C#CCOCCOCCOCCNc1nc(N2CCN(C(=O)[C@H]([C@@H](C)CC)n3cc(CCCCN)nn3)CC2)nc(N2CCN(C(=O)[C@H](Cc3ccc(O)cc3)n3cc(CCO)nn3)CC2)n1 | 0 | -2 | x | x | x | x | x
CCc1ccc(C(O)c2ncc(-c3cccc(C(F)(F)F)c3)[nH]2)cc1 (centres undefined) | 9 | 11* | x | 2 | x | 21* | 11*
Nc1nc2c(ncn2[C@@H]2O[C@H](C(=O)N[C@@H](Cc3ccccc3)C(=O)NCc3ccc4c(c3)OCO4)[C@@H](O)[C@H]2O)c(=O)[nH]1 | 4 | 3 | x | x | x | x | x
O=C(NCCc1c[nH]c2ccccc12)OCc1cn(-c2ccc(F)cc2F)nn1 | 4 | 1 | x | x | x | x | x
O=C(CSc1nnc(-c2cccnc2)n1-c1ccc(Cl)cc1)c1ccc2ccccc2c1 | -1 | 0 | x | x | x | x | x
C=CCC[C@H](Cc1ccc(F)cc1)C(=O)O[C@H](CNC(=O)[C@@H](CC=C)CC(=O)N(CCO)Cc1ccccc1)c1ccccc1 | 14 | 11* | -7 | -3 | -5 | 45* | 22*
CC(=O)C[C@H](O)CC(=O)[C@@H]1OC(=O)CCCCC/C=C/Cc2ccccc21 | 13 | 8.8* | -4 | 22 | 0 | 1 | -1
CCC(C)c1ccc(O)c(NC(=O)c2cncc(Br)c2)c1 (centres undefined) | 19 | 10* | 4 | -4 | -5 | 14 | 9.8*
COc1cccc(C(=O)c2c(-c3ccccc3)ncc3cc(OC)c(OC)cc23)c1 | 11 | 13* | 4 | -4 | 2 | 17 | 19*
CC1(C)CC2CN(Cc3ccccc3)S(=O)(=O)N2C1 (centres undefined) | 1 | 0 | x | x | x | x | x
O=C1/C(=C\c2cccc(O)c2)SC(=S)N1Cc1ccccc1 | 10 | 8.8* | -5 | 0 | -4 | 13 | 6
O=C(Nc1ccc2c(c1)CCC2)c1cccc(S(=O)(=O)N2CCN(c3ccccc3)CC2)c1 | 16 | 9.1* | 5 | 2 | 23 | 20* | 15*
CCOCCn1c(COc2ccccc2)nc2ccccc21 | 3 | 9.4* | 3 | 12 | 2 | -9 | -3
COc1cccc(CNC(=O)CN2CCCc3ccccc32)c1 | -9 | -3 | x | x | x | x | x
N/C(=N\N=C\c1ccc(O)cc1)c1nonc1N | 14 | 10* | -9 | 4 | 0 | 17 | 9.2*
COc1ccc(F)cc1-c1cc(C(=O)NCc2ccc(C(F)(F)F)cc2)[nH]n1 | 12 | 4 | x | -4 | x | x | x
C[C@@H](c1ccccc1)N1C[C@H](COCc2ccccc2)Oc2cc(N3CC[C@@H](O)C3)ccc2S1(=O)=O | 12 | 10* | x | 4 | x | 16 | 6
O=C(NC1CCCC1)[C@@H]1CCCN1C(=O)[C@@H](NS(=O)(=O)c1ccc(F)cc1F)c1ccccc1 | -12 | -4 | x | x | x | x | x
COc1ccccc1C(=O)NC1CCCCN(Cc2cccc(C(F)(F)F)c2)C1=O (centres undefined) | 9 | 2 | x | x | x | x | x
C=CCN1C(=O)[C@@H](CC(=O)NCc2cccs2)[C@]2(C(=O)OCC)CCCCC/C=C/12 | -2 | -1 | x | x | x | x | x
CCCCCC(=O)N1CC2(CC(c3cccc(NC(=O)CC(c4ccccc4)c4ccccc4)c3)=NO2)C[C@@H]1C(N)=O (some centres undefined) | 15 | 9.6* | -9 | -10 | 1 | 29* | 18*
